Compound activity from PubChem.
GLP1R ag – GLP-1 receptor (human) agonism. P43220. HEK293 GLP-1R CRE-luciferase, luminescence, 4-6 h; cells express a hypersensitive GLP-1R form. Potency, µM (titrated, usually from 45.6 µM), inactives show at the top dose activation, hits mostly activators. hit rate 0.007% among 380,000. AID 624172; note: potency is the fitted concentration of half-maximal effect; % of control where 0% means no effect
GLP-1R inv ag – GLP-1 receptor (human) inverse agonism; hit rate 1.6% among 410,000; HEK293 GLP-1R CRE-luciferase, luminescence, 24 h; GLP-1R form is constitutively active; AID 624417; Potency, µM (top dose mostly 38.3 µM), inactives show top-dose activity change, negative = inhibition, most hits filed as inhibitors; P43220; note: potency is the fitted concentration of half-maximal effect; % is set by controls: 0 for no effect and ±100 for the full control effect; nearly all actives have a fitted effect of over 55% in size
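HEK293 cells stably co-expressing constitutively active GLP-1R and a cAMP-responsive luciferase reporter were seeded in DMEM with 10% Nu serum, given compounds after 12 h, and incubated 24 h at 37 deg C. Luminescence was then read.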
PTHR1 ag – activates the human parathyroid hormone receptor PTHR1. Q03431. hit rate 0.075% among 410,000. AID 743266. Potency, µM (highest dose often 115 µM), for the others: at the top dose activation, hits mostly activators. HEK293 GP2 PTHR1 cells, GloSensor cAMP luminescence, 1 h; note: potency is the fitted concentration of half-maximal effect; nearly all actives have a fitted effect of over 55% in size
Target sequence (Q03431 whole entry, looked up): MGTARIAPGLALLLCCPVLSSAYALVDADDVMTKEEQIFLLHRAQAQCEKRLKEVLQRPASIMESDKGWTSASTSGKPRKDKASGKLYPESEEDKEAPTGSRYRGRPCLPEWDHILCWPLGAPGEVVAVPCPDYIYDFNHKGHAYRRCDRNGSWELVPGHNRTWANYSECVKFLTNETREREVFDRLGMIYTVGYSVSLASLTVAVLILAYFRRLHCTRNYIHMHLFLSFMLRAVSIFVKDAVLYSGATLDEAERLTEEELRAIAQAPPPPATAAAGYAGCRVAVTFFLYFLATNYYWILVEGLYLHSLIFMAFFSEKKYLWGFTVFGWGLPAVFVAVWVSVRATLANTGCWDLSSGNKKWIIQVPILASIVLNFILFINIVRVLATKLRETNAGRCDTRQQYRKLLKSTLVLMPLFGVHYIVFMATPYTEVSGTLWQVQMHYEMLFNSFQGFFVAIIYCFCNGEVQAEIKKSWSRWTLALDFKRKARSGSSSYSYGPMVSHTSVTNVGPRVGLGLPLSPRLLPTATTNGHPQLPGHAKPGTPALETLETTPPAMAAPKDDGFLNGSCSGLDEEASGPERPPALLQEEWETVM
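HEK-293-derived GP2 cells expressing PTHR1 and a GloSensor cAMP reporter, 3,000/well, plated overnight, given luciferin plus IBMX (each 0.5 mM as added) for 1 h at 37 °C, then compound for 1 h at 37 °C. Luminescence was read after 15 min at room temperature.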
GLP1R cytotox – cytotoxicity counter-screen for GLP-1 receptor inverse agonists | hit rate 0.13% among 410,000 | HEK293 cAMP-luciferase reporter cells, luminescence, 24 h | Potency, µM (series often up to 38.3 µM), without a hit: top-dose activity change, negative = inhibition, hits mostly inhibitors;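 note: loss of luciferase light is scored as toxicity; potency is the fitted concentration of half-maximal effect; % is set by controls: 0 for no effect and ±100 for the full control effect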
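Quantitative HTS format, 1536 wells, 200 cells/uL seeded. Compounds: 23 nL, 24 h, 37 °C. Detection: luciferase reagent, luminescence at 12 min RT; decreased signal taken as cytotoxic.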
TRHR agonist – TRH receptor (human) agonism; P34981; TRHR cells, calcium flux fluo-8, FDSS agonist mode; activation, % at 2 µM; hit rate 0.18% among 360,000; AID 493084; in the data active = activation above about 30%; note: 0% is about no effect
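Agonist-mode FDSS calcium read (Ex 480/Em 530, 1 s cycles) in 1536-well TRHR cells with fluo-8 dye, after 10-cycle baseline and 23 nL compound addition; TRH at EC20 (10 nM final) added afterwards for the enhancer phase.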
TRHR enhancer – TRH receptor (human) allosteric enhancement | hit rate 0.66% among 360,000 | enhancement, % at 2 µM | TRHR cells, fluo-8 calcium fluorescence, EC20 TRH enhancement; in the data active = enhancement above about 30%; note: 0% is about no effect
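Enhancer read-out: after compound pinning and an initial kinetic agonist-mode read, an EC20 of TRH (10 nM final) was injected and fluo-8 calcium signal (Ex 480/Em 530) followed at 1 s/cycle for 100 cycles in TRHR-expressing cells.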
An asterisk follows results filed as active; i = inactive; ? = inconclusive; / = no result shown; [ ] = remark or other dose. In the library only some 2.4% were active in any assay of this set; here they are far more common. Unless noted, calls come from the whole dose curve; as a rule, active = well fitted curve in the direction sought with a large enough effect; inconclusive = small, poorly fitted or top-dose-only effect, or another doubt; inactive = no such curve, though single readings can be large; an effect the other way counts as inactive or inconclusive.

SMILES	GLP1R ag	GLP-1R inv ag	PTHR1 ag	GLP1R cytotox	TRHR agonist	TRHR enhancer
CC1=C(C#N)C(NC(=O)c2ccco2)(C(F)(F)F)C(=O)N1 (stereo not given)	-9%	0%	i	4%	1	-3
Cc1nn2c(CN(C(=O)COc3ccccc3)c3ccccc3)nnc2c2ccccc12	1%	5%	i	14%	2	40*
CN(Cc1ccccc1)CC(O)COc1ccc(CNCc2ccc(Cl)s2)cc1 (stereo not given)	26%	4.5µM*	i	-33%	9	-3
CCCCn1cc(S(=O)(=O)c2ccc(CC)cc2)c(=O)c2cc(F)c(N3CCCC(C)C3)cc21 (stereo not given)	/	6%	-24%	0%	-1	39*
COc1ccc(-c2nc(-c3ccccc3)c(-c3cc([N+](=O)[O-])ccc3C)[nH]2)cc1OC	5%	5.6µM*	i	-4%	0	-10
NS(=O)(=O)c1ccc(CCNCc2cc(Br)ccc2OCc2ccccc2)cc1	-3%	?	-32%	-36%	0	-3
O=C(Oc1cccc2cccnc12)c1ccc(N2C(=O)C3C4CCC(C4)C3C2=O)cc1 (stereo not given)	0%	2.8µM*	-15%	3.2µM*	0	0
O=C(c1ccc(OC2CCN(Cc3ccccc3OC(F)F)CC2)cc1)N1CCCC1	-1%	3.2µM*	i	-17%	0	10
CCc1ccc(CNC(=O)c2ccc(CS(=O)(=O)Cc3cccc(C)c3)o2)cc1	/	?	-34%	2%	0	4
CC(=O)N(CCC(Cc1ccccc1)c1ccc2c(c1)OCO2)Cc1ccc(Cl)cc1 (stereo not given)	-2%	11µM*	-23%[57.5 µM]	?	2	-10
CCN(CC)c1ccc(/C=C/c2cc(-c3ccccc3)c3ccccc3n2)cc1	-3%	?	-3%	i	89*	28
CCOc1ccc2oc(C(=O)NC3CC(C)(C)NC(C)(C)C3)c(C)c2c1	-1%	10µM*	i	1%	1	1
CCOC(=O)CNC(=O)c1ccc(C#CC2(O)CCCCC2)cc1	10%	-24%	0%	-20%	1	17
Cc1ccc(S(=O)(=O)N2CCOC23CCN(S(=O)(=O)c2c(C)cc(C)cc2C)CC3)cc1	5%	-23%	-24%	6%	0	0
CCCCC(=O)N(C)c1c(CC)nc2c(OCc3ccccc3C)cccn12	9%	11µM*	-8%	6%	/	/
Cc1nc(Nc2nc(CSc3nc4ccccc4[nH]3)cc(=O)[nH]2)nc2ccccc12	-4%	1.1µM*	i	?	-1	-5
O=C(COC(=O)c1ccc(O)cc1O)Nc1cccc2ccccc12	-9%	?	i	-20%	0	35*
CSc1ccccc1NC(=O)Nc1ccc(Cl)cc1	-19%	?	i	-11%	0	-7
Cc1nc([N+](=O)[O-])c(Br)n1CC(=O)c1ccc2ccccc2c1	-43%	?	-11%	?	1	-3
COc1ccc(NC(=O)c2ccc3c(c2)NC(=O)CS3)cc1	-5%	4%	-51%	0%	0	2
COc1cc(C(=O)NCC(c2cccs2)N2CCOCC2)cc(Br)c1OCc1ccccc1 (stereo not given)	7%	6.3µM*	i	-20%	/	/
COc1cccc(NC(=O)CN(C)C(=O)c2ccc(Cl)c(S(=O)(=O)N3CCCCCC3)c2)c1	16%	8.9µM*	-30%	-5%	0	4
CC1(C)Cc2noc(N)c2C(C)(C)N1OC(=O)c1ccco1	0%	-4%	-23%	16%	1	0
Cc1ccccc1Nc1sc(C(=O)c2ccc(F)cc2)c(N)c1C(=O)NCCc1ccccc1	/	?	-29%	-18%	2	-8
CCOc1ccc(CCN2C(=S)N([C@@H](CC(C)C)CN3CCCC3CN3C(=S)NC[C@@H]3Cc3ccc(O)cc3)C[C@@H]2Cc2ccc(O)cc2)cc1 (stereo not given in full)	-1%	?	-4%	-21%	/	/
Cc1cc(C)c(CN2CCN(CCCn3cnc(C(=O)Nc4ccc(C)c(C)c4)n3)CC2)c(C)c1	0%	13µM*	-19%	?	/	/
